Results as given in PubChem BioAssay AID774 (SRMLSC, 2007).
Hit rate of the full screen: of about 65,000 compounds, about 15 (0.02%) were called active.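 Rule for the calls: active = single-dose screening hits from any of four coupled enzyme assays that gave an IC50 when retested across doses; inconclusive = no clear call, values can overlap the other calls; inactive = the rest.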 Not all results are given here. Non-standard residues stand in square brackets, D forms with d. Residues, ends and D or L forms follow the SMILES beside them. ξ: configuration not given here. ξV = CC(C)C(N)C(=O)O

assay: inhibitors of PK/LDH coupling enzymes, profiling panel, artefact control, biochemical, MLSMR library (AID 774); conditions: coupled PK/LDH NADH assays, four targets; at 10 µM; hits give high values;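 note: the DPM-DC format reads NADH fluorescence rather than 340 nm absorbance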

inhibition, inactive:
O=C(NC1=NCCS1)c1ccc(Cl)s1 10%
c1ccc(-c2noc(-c3cccs3)n2)nc1 3%
CCCOC(=O)Nc1sc2c(c1C(=O)OCC)CCC2 5%
O.O.O.O=S(=O)([O-])OC[C@H]1O[C@@H](O[C@]2(COS(=O)(=O)[O-])O[C@H](OS(=O)(=O)[O-])[C@@H](OS(=O)(=O)[O-])[C@@H]2OS(=O)(=O)[O-])[C@H](OS(=O)(=O)[O-])[C@@H](OS(=O)(=O)[O-])[C@@H]1OS(=O)(=O)[O-].[Al] 1%
CC(=O)c1c(C)n([O-])c2ccccc2[n+]1=O 5%
Cc1ccc2[nH]c3c(c2c1)CN(C(=O)CN1CCN(c2ccccc2)CC1)CC3 3%
CCn1c(SCC(=O)NCc2ccco2)nnc1-c1ccc(N)cc1 3%
COc1ccc2c3c(c(=O)oc2c1OCC(=O)C(C)(C)C)CCCC3 4%
O=C(O)c1ccc(F)c(S(=O)(=O)Nc2ccccc2)c1 6%
CC1CN(Cc2nc3c(c(=O)n(C)c(=O)n3C)n2Cc2cccc(Cl)c2)CC(C)O1 (configuration not stated) 5%
CC(=O)NC(C(=O)NCC(N)=O)C(C)C (configuration not stated) (Ac-[ξV]-Gly-NH2) 4%
Cn1c(-c2ccc(C(=O)c3ccccc3)s2)nc2ccccc21 6%
O=C(Oc1ccc2c(c1)CCC2)N1CCOCC1 3%
O=P(c1ccc2c(c1)OCCO2)(N1CCOCC1)N1CCOCC1 0%
CCOc1ccc(OCC)c(NC(=O)C(NS(=O)(=O)c2ccc3c(c2)oc(=O)n3C)C(C)C)c1 (configuration not stated) 7%
O=C(O)CN1C(=O)CC(Cc2ccccc2)C1=O (configuration not stated) 1%
CCCc1cc(=O)oc2c(C)c(O)c(CN3CCCCC3)cc12 1%
CO/N=C(\C(=O)N[C@@H]1C(=O)N2C(C(=O)O)=C(COC(C)=O)CS[C@H]12)c1csc(N)n1 (stereo in doubt) 0%
Cc1noc(C)c1S(=O)(=O)N(CC(=O)NCc1ccc(Cl)cc1)c1ccc2c(c1)OCO2 9%
C=CCNC(=O)CCCC(=O)NCC=C 5%
CCCn1c(SCC(=O)Nc2cccc(C(=O)OCC)c2)nnc1-c1ccoc1C 7%
C=CCOc1nc2c(c(=O)n(C)c(=O)n2C)n1Cc1ccc(Cl)cc1Cl 8%
Fc1ccc2nc(Nc3nc4c(s3)CCCC4)sc2c1 3%
C=CCNC(=O)C1CC=CCC1C(=O)O (configuration not stated) 4%
CCO/C([O-])=N/c1c[n+](N2CCOCC2)no1 1%
COC(=O)Cc1csc(Nc2c(C)n(C)n(-c3ccccc3)c2=O)n1 8%
COc1ccccc1C1/C(=C(/O)c2ccc(C)cc2)C(=O)C(=O)N1Cc1ccco1 (configuration not stated) 10%
C=CCc1cccc2cc(C(=O)OCC)c(=O)oc12 6%
Cn1c(=O)c2c(nc(OCc3cccnc3)n2Cc2ccccc2)n(C)c1=O 3%
CCOc1ccc(OCC)c(NC(=O)CN(C)S(=O)(=O)c2cccc3nsnc23)c1 4%
O=C(OCC(O)C(O)COC(=O)c1ccccc1)c1ccccc1 (configuration not stated) 5%
c1ccc2c(CNn3cnnc3)cccc2c1 3%
